Inhibition data for 40 molecules are collected here from PubChem BioAssay.

Activity calls are given as the source filed them. How the calls were made is not given here.

Pantothenate synthetase (Mycobacterium tuberculosis (strain ATCC 25618 / H37Rv)), sequence (P9WIL5 whole entry, looked up): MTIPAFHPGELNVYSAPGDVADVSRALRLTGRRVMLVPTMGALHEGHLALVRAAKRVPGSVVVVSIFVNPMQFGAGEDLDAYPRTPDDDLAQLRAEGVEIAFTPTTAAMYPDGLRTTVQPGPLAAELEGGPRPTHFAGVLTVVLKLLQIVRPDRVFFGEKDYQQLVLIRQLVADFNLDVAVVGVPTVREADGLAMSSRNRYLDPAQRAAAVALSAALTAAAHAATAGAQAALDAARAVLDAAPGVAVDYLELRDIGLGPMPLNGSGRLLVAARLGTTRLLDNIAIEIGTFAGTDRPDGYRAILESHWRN

This test addresses Pantothenate synthetase (Mycobacterium tuberculosis (strain ATCC 25618 / H37Rv)) (UniProt P9WIL5). Nature of the test: Recombinant Mtb pantothenate synthetase (PanC) inhibitors, coupled enzyme, confirmatory (AID 375).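 Further: 0% = full reaction with vehicle and 100% = no enzyme background.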 The note with it: coupled enzyme assay; at 10 µM, active compounds read high.
Broadly, the inhibition is how much of the control response was suppressed. Turning to `O=C1N[C@@H](Cc2cnc[nH]2)C(=O)N2CCC[C@@H]12`, the inhibition is 0% (inactive). Next, `N#CCCCN1C(=O)C(O)(CC(=O)c2ccc3c(c2)OCCO3)c2ccccc21` (stereo not given): 0% (inactive). With `O=C(Cn1nnc(-c2ccc(S(=O)(=O)N3CCCC3)cc2)n1)NCC1CCCO1` (stereo not given) the figure was 0% (inactive); with `Cc1cccc(NC(=O)CN(C)S(=O)(=O)c2ccccc2)n1`, 7% (inactive); with `COc1ccc(OC)c(S(=O)(=O)Nc2ccc(C(N)=O)cc2)c1`, 0% (inactive). Turning to `NC(=O)c1cc(-c2ccccc2)nc(N2CCOCC2)n1`, the inhibition is 0% (inactive).

Take `COc1cccc(CN=CC2=C(O)CC(C)(C)CC2=O)c1OC`: the inhibition is 0% (inactive).

With `O=C(Nc1ccc(NC(=O)C2CC2)cn1)c1ccccc1Cl`, the inhibition is 0% (inactive).

Turning to `Cc1ccc(C2c3c(oc4ccccc4c3=O)C(=O)N2c2nnc(C(C)C)s2)o1` (stereo not given), the inhibition was 7% (inactive). In the case of `Cc1onc(-c2ccccc2)c1C(N)=O`, the inhibition is 0% (inactive). With `CC1(C)Cc2cccc(OCC(O)CN3CCN(c4ccccn4)CC3)c2O1` (stereo not given) the figure was 0% (inactive).

`C=C(C)CSc1nnc(-c2cccc(S(=O)(=O)N(C)C)c2)n1-c1cc(OC)ccc1OC`: the inhibition was 1% (inactive). On to `O=C(CSc1nnc(Cn2nnc(-c3ccccc3)n2)n1-c1ccccc1)Nc1ccc(F)cc1`, for which the inhibition is 1% (inactive). Next, `COC(=O)CSc1nc2nc(C)cc(C)n2n1`: 7% (inactive); `Cc1nc2ccccc2c(=O)n1NC(=O)Nc1ccccc1`: 0% (inactive). Next, `CC1(C)NC(=O)N(CNc2cc(Cl)ccc2Cl)C1=O`: 0% (inactive). Next, `CCOC(=O)c1cnc(-n2nc(C)cc2C)nc1N1CC(C)OC(C)C1` (stereo not given): 0% (inactive). Take `CCN(CC)S(=O)(=O)c1ccc(F)cc1`: the inhibition is 0% (inactive). Next, `Cc1ccccc1-n1nnnc1SCC(=O)Nc1ccc(S(=O)(=O)N2CCCC2)cc1`: 0% (inactive); `CC1CC(C)CN(CCCNC(=O)c2ccc3c(c2)NC(=O)C(N2CCCCC2)S3)C1` (stereo not given): 0% (inactive); `O=C(COC(=O)c1ccccc1O)Nc1ccc(OC(F)F)cc1`: 0% (inactive).

For `O=C1NC(c2ccccc2)(C(F)(F)F)SC2=CCCCCN12` (stereo not given), the inhibition is 0% (inactive).

Turning to `CN(C)CC(=O)N1c2ccccc2CCc2ccc(NC(=O)c3ccc(N)cc3)cc21`, the inhibition is 0% (inactive).

For `CC1CCN(C(=O)c2cc(-c3ccc(Cl)c(Cl)c3)on2)CC1`, the inhibition was 3% (inactive).

`COc1cccc(C(=O)Nc2ncc3c(n2)CC(C)CC3=O)c1` (stereo not given): the inhibition was 5% (inactive).

`COc1ccc(NS(=O)(=O)c2coc(C(N)=O)c2)cc1Cl`: the inhibition is 0% (inactive). Take `Cc1cccc(C)c1NC(=O)COC(=O)c1nonc1N`: the inhibition is 0% (inactive). On to `COC(=O)c1cc(NS(=O)(=O)c2ccc3c(c2)CCC(=O)N3)cc(C(=O)OC)c1`, for which the inhibition was 0% (inactive).

As for `CCOC(=O)CCNC(=O)Nc1ccc2nc(C)n(Cc3ccccc3Cl)c(=O)c2c1`, the inhibition was 5% (inactive).

Take `Cc1occc1C(=O)Nc1ccccc1NC(=O)c1ccoc1C`: the inhibition was 3% (inactive). With `CCOc1cccc2cc(C(=O)N3CCN(C/C=C/c4ccccc4)CC3)c(=O)oc12` the figure was 0% (inactive).

`CC(=O)Nn1c(C)nnc1-n1nc(C)cc1C`: the inhibition is 0% (inactive). As to `CC1N=C2c3ccccc3N=C(SCc3cc(=O)n4cc(Cl)ccc4n3)N2C1=O` (stereo not given), the inhibition was 2% (inactive).

As to `COc1ccccc1C(=O)N1CCCC(c2nc(-c3cc(OC)c(OC)c(OC)c3)no2)C1` (stereo not given), the inhibition was 0% (inactive). With `C=CCn1c(C)cc(C(=O)CSc2nc3ccccc3c(=O)[nH]2)c1C` the figure was 0% (inactive). Next, `O=C(Cn1ncc2ccccc21)N1CCN(c2cccc(C(F)(F)F)c2)CC1`: 2% (inactive); `COC(=O)C1=C(C)NC(C)=C(C(=O)OC)C1c1ccccc1[N+](=O)[O-]`: 0% (inactive).

Regarding `Cc1[nH]nc2c1C1(C(=O)N(Cc3ccc(Cl)cc3)c3ccccc31)C(C#N)=C(N)O2` (stereo not given), the inhibition is 0% (inactive).

`Cc1ccccc1-n1c(SCc2c(C)noc2C)nnc1-c1ccncc1`: the inhibition is 0% (inactive). Consider `COc1ccc(C(NC(=O)c2ccco2)c2ccc(OC)c(OC)c2)cc1` (stereo not given), for which the inhibition is 0% (inactive).
